Experimental data: ChEMBL document CHEMBL1201862, “PubChem BioAssay data set” (2004)
The campaign covered roughly 53,000 sequences. About 3,200 (6%) were called active. This is one part of a sample in which actives are shown more often than they occur. Rule as the data show it: active = GI50 up to about 1.1 µM and inactive = higher. Measured potencies and affinities stand elsewhere.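 Cells were grown in 96-well plates and exposed to each compound for 48 hours at five concentrations; endpoints were interpolated linearly between bracketing concentrations, or set to the highest concentration if not reached. At the GI50, growth is halved.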

These substances were tested on HCC 2998 (assay: NCI tumour cell line growth inhibition, 48 h).

Row | Substance | GI50
1 | CISPLATIN, CHEMBL11359 | 5.4 µM
2 | [Bis(aminomethyl)tetramethylenesilane]dichloropaltinum(II), CHEMBL2146205 | 25.4 µM
3 | [Bis(aminomethyl)dimethylsilane]tetrachloroplatinum(IV), CHEMBL2146190 | 6.78 µM
4 | [Bis(aminomethyl)pentamethylenesilane]tetrachloropaltinum(IV), CHEMBL2146204 | 0.313 µM
5 | [Bis(aminomethyl)ethylmethylsilane]tetrachloroplatinum(IV), CHEMBL2146192 | 2.38 µM
6 | [Bis(aminomethyl)tetramethylenesilane]tetrachloropaltinum(IV), CHEMBL2146189 | 0.682 µM
7 | [Bis(aminomethyl)dimethylsilane]dichloroplatinum (II), CHEMBL2146201 | 10 µM
8 | mu-(1,7-nanodiamine-N,N')bis-(cis-aminedichloroplatimum (II)), CHEMBL2146215 | 24 µM
9 | [Bis(aminomethyl)pentamethylenesilane]dichloropaltinum(II), CHEMBL2146202 | 3.52 µM
